PubChem BioAssay (NCI)
Compounds without any hit were thinned out: in the full panel of roughly 83,000, 20% have a hit.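 Assay: single dose, 48 h. Readout: percent growth (0 = no net growth; negative = cell death). Active: <10.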 Unmarked numbers belong to inactive results. Active and inactive are the calls of the source.

Legend:
Assay in all cases: NCI-60 one-dose screen, 48 h (100 = growth as untreated, 0 = no growth, -100 = all killed)
Settings in all cases: 10 µM unless noted
HCT-15 colon = test system: HCT-15 colon
HT29 colon = test system: HT29 colon
SNB-75 CNS = test system: SNB-75 CNS
SNB-19 CNS = test system: SNB-19 CNS
U251 CNS = test system: U251 CNS
PC-3 prostate = test system: PC-3 prostate
SK-MEL-5 melanoma = test system: SK-MEL-5 melanoma
UACC-62 melanoma = test system: UACC-62 melanoma
LOX IMVI melanoma = test system: LOX IMVI melanoma
SK-MEL-28 melanoma = test system: SK-MEL-28 melanoma
SK-MEL-2 melanoma = test system: SK-MEL-2 melanoma
EKVX NSCLC = test system: EKVX NSCLC
SN12C renal = test system: SN12C renal
UO-31 renal = test system: UO-31 renal
TK-10 renal = test system: TK-10 renal
CAKI-1 renal = test system: CAKI-1 renal
A498 renal = test system: A498 renal
CCRF-CEM leukemia = test system: CCRF-CEM leukemia
MOLT-4 leukemia = test system: MOLT-4 leukemia
ACHN renal = test system: ACHN renal

| SMILES | growth (HCT-15 colon) | growth (HT29 colon) | growth (SNB-75 CNS) | growth (SNB-19 CNS) [%] | growth (U251 CNS) | growth (PC-3 prostate) | growth (SK-MEL-5 melanoma) | growth (UACC-62 melanoma) | growth (LOX IMVI melanoma) | growth (SK-MEL-28 melanoma) | growth (SK-MEL-2 melanoma) | growth (EKVX NSCLC) | growth (SN12C renal) | growth (UO-31 renal) | growth (TK-10 renal) | growth (CAKI-1 renal) [%] | growth (A498 renal) | growth (CCRF-CEM leukemia) | growth (MOLT-4 leukemia) | growth (ACHN renal) |
| --- | --- | --- | --- | --- | --- | --- | --- | --- | --- | --- | --- | --- | --- | --- | --- | --- | --- | --- | --- | --- |
| CCCN1[C@@H]2CC[C@H]1/C(=C\c1ccc(OC)c(OC)c1)C(=O)/C2=C/c1ccc(OC)c(OC)c1 | 41.6% | 30% | 61.1% | 56.7 | 40.7% | 44.3% | 18.1% | 32% | 32.5% | 73.2% | 53.6% | 37.7% | 49.9% | 33.6% | 67.2% | 45.9 | 23.6% | 30.6% | 29.5% |  |
| Cc1cccc(NC(=O)Nc2ccc(-c3ccc4c(c3)NC(=O)/C4=C\c3ccc[nH]3)cc2)c1 | 66.9% | 99.4% | 81.7% | 90.2 | 74.7% | 94% | 100% | 98.1% | 78.7% | 95.9% | 111% | 46.5% | 100% | 70.3% | 93.3% |  |  | 30.1% | 53.8% | 91.1% |
| COc1cc(/C=C/C(=O)c2nc3cc(F)ccc3nc2C)cc(OC)c1OC | 48.1% | 68.5% | 89.9% | 77.9 | 36.7% | 68.1% | 81% | 62.2% | 20.8% | 61.3% | 64.6% | 201% | 66.1% | 61.1% | 103% | 106 | 98% | -4.9% (active) | -18.6% (active) |  |
| COc1ccc2c(c1)C(=O)CC(c1ccccc1OC)O2 (stereo unspecified) | 93.1% | 107% | 80.4% | 98.8 | 98.4% | 104% | 98.7% | 85.8% | 89.3% | 106% | 102% | 73.2% | 94.6% | 96.9% | 169% |  |  | 109% | 81% | 101% |
| Cc1ccc(NC(=O)Cc2ccc(/C=C/C(=O)c3ncc[nH]3)cc2)cc1 | 11% | 9.43% (active) | 22.2% | 16.6 | 7.18% (active) | 53.3% | 73.9% | 66.2% | 10.9% | 86.9% | 109% | 82.4% | 13.5% | 39.5% | 78.4% |  |  | 4.85% (active) | 23.5% | 73.1% |
| Cc1cccc(C)c1N=c1oc2ccc(Cl)cc2nc1-c1ccccc1O | 89.4% | 80.5% | 87.3% | 109 | 94.4% | 88.6% | 91.3% | 81.3% | 87.9% | 93.4% | 85.7% | 78.8% | 86.9% | 76.8% | 101% |  | 95.3% |  |  | 90.7% |
| CC(Sc1nc2ccccc2c(=O)n1CCc1ccc(S(N)(=O)=O)cc1)C(=O)Nc1ccc(Cl)cc1 (stereo unspecified) | 67.9% | 89.5% | 83.3% | 90.1 | 84.1% | 81.7% | 79.4% | 73.6% | 88.3% | 105% | 80.9% | 70.3% | 86.2% | 53.8% | 80.1% |  |  | 63.7% | 68.3% | 86.3% |
| COc1ccc(C(=O)Cn2c(C(=O)c3ccccc3)nc3ccccc32)cc1 | 18.6% | 14.2% | -8.26% (active) | 55.2 | 25.1% | 29.7% | -1.14% (active) | 15.7% | 43.8% | 94.2% | 64.2% | 71.2% | 43% | 32.7% | 59.6% | 24 | 46.8% |  | 7.92% (active) |  |
| CCCCCC(=O)Oc1ccc(/C(=C(\C)c2ccccc2)c2ccc(OCCN3CCCCC3)cc2)cc1 | 58.5% | 8.87% (active) | 92% | 89.6 | 71.7% | 72.2% | 83.9% | 91% | 84% | 71.4% | 81.3% | 93.7% | 79.5% | 59.8% | 85.1% | 88.6 |  | 85.1% | 63.7% | 96.2% |
| CN(C)CC(O)c1ccc(/C=C/c2ccc(Cl)cc2)cc1 (stereo unspecified) | -51.7% (active) | -69.5% (active) | -24.8% (active) | 32.1 | -94% (active) | -30.3% (active) | -91.5% (active) | -79% (active) | -54.2% (active) | -88.2% (active) | -63.9% (active) | 29.7% | -12.3% (active) | -67.2% (active) | -91.5% (active) |  |  | -43.8% (active) | -29.7% (active) | -50.1% (active) |
| C=CCn1c(-c2ccc(-c3nc4ccc(C)cc4[nH]3)cc2)n[nH]c1=S | 99.2% | 105% | 104% | 102 | 101% | 101% | 89.5% | 95.8% | 98.3% | 100% | 112% | 94.5% | 96.4% | 89.7% | 133% |  | 94.5% | 87.3% | 96.9% | 99.6% |
| COc1cc(-c2csc(NC(=O)c3cc(F)cc(C(F)(F)F)c3)n2)cc(OC)c1OC | 34.3% | 6.41% (active) | 19.3% | 40.2 | 31.3% | 36% | 53.2% | 43.6% | 27% | 50.3% | 14.9% | 50% | 35% | 45.3% | 65.1% |  |  | 17% | 25.8% | 49.1% |
| Oc1ccc(OCCOc2ccc(O)cc2)cc1 | 38.4% | 86.9% | 73.8% | 79.2 | 49.5% | 55.7% | 26.8% | 22.5% | 36.4% | 102% | 81.8% | 75.4% | 59.6% | 4.76% (active) | 87.9% |  | 100% | 58.8% | 60.8% | 6.65% (active) |
| Cc1c2cc[nH]c(=O)c2c(C)c2c1[nH]c1cc(OCCN3CCN(C)CC3)ccc12 | 10.1% | -7.17% (active) | 7.53% (active) | 12.9 | 17% | 7.38% (active) | 11.9% | 5.81% (active) | -62.3% (active) | 5.74% (active) | -13.1% (active) | -2.81% (active) | 21% | 2.27% (active) | 27.5% |  | -29.1% (active) | 13.9% |  | -17.5% (active) |
| CCN1Cc2nc3sc(C)c(C)c3c(=O)n2C=C1C | 49.7% | 22.1% | 88% | 49.4 | 24.3% | -6.34% (active) | 78.7% | 46.9% | 53.5% | 67.3% | 91.9% | 59.8% | 57.1% | 34.4% | 87.5% | 61.6 |  |  | -3.45% (active) | 65.3% |
| O=[N+]([O-])CC(c1ccccc1)c1c[nH]c2ccccc12 (stereo unspecified) | 26.5% | 12.5% | 27.2% | 58 | 35.7% | 86.1% | 50.9% | 35% | 45.5% | 59.9% | 22.8% | 67% | 52.8% | 67.3% | 69.7% |  |  | 46.9% | 27.4% | 71.1% |
| CC(=O)[C@@H]1CC[C@]2(CO)CC[C@]3(C)[C@H](CC[C@@H]4[C@@]5(C)CCCNC(C)(C)[C@@H]5CC[C@]43C)[C@@H]12 | 81.5% | 68.1% | 86% | 99.1 | 108% | 86% | 92.7% | 94.7% | 95.6% | 113% | 105% | 95.4% | 91.2% | 84.4% | 110% | 97.1 | 95.3% | 103% | 95.3% |  |
